Compound activity from PubChem.
hcDAF-12 act: activators of H. contortus DAF-12 nuclear receptor | HEK293 hcDAF-12 lit1-tk-luc reporter, luminescence; 0% DMSO, 100% Δ7-dafachronic acid | activation, % at 6.8 µM | 1.4% of 370,000 active | AID 652067;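 active = activation above the mean of all tested compounds plus 3 SD, cut at about 5.5% in these data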;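 note: 100% = response to 3 µM Δ7-dafachronic acid high control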
DAX1 inh-1: inhibits human nuclear receptor DAX1; P51843; HEK293 Gal4-DAX1 luciferase reporter, luminescence; inhibition, % at 6.75 µM; 0.99% of 340,000 active; AID 504766;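 active = inhibition above the mean over all tested compounds plus 3 SD, cut at about 4.2% in these data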;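 note: 0% = DAX1-transfected cells with DMSO and 100% = empty-vector control cells with DMSO; inhibition shows as a rise in luminescence from relieved DAX1 repression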
Target sequence (P51843 207-470 limits assumed): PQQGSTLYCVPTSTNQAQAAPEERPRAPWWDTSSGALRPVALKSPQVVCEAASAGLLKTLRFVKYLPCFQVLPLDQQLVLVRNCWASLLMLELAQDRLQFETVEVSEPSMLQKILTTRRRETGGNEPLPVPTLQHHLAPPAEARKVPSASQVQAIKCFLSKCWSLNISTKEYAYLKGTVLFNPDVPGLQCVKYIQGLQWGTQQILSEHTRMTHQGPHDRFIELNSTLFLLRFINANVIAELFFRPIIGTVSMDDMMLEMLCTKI
GAA850 FXN act: activators of GAA850 frataxin (FXN) promoter; 0.56% of 360,000 active; HEK293 lucGAA850 FXN promoter luciferase reporter, 24 h; percent of 10 µM SAHA response; activation, % at 6 µM;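 active = activation above the average of all compounds screened plus 3 SD, cutoff fixed separately per campaign, cut at about 7.5% in these data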;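 note: 0% = DMSO wells and 100% = 10 µM SAHA wells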
ssDAF12 agonist: activators of S. stercoralis DAF-12 nuclear receptor; HEK293 ssDAF-12/GRIP1 lit1-tk-luc reporter, luminescence; % of 3 µM dafachronic acid response; activation, % at 6.8 µM; 1% of 370,000 active; AID 652126;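 active = activation above the mean over all tested compounds plus 3 SD, cut at about 0.9% in these data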;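 note: 0% = DMSO-only wells and 100% = 3 µM delta7-dafachronic acid wells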
hgDAF-12 ag: activates the H. glycines DAF-12 receptor ligand-binding domain; AID 687014; HEK293 GAL4-hgDAF12 UAS-luciferase reporter, agonist luminescence; normalized to butyrate control; activation, % at 6.8 µM; 1.8% of 370,000 active;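 active = activation above a cutoff set at the mean of all screened compounds plus 3 SD, cut at about 10% in these data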;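 note: 0% = DMSO wells and 100% = sodium butyrate wells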
DAX1 inh-2: inhibitors of DAX1 repression of SF-1 activated StAR promoter | inhibition, % at 6.8 µM | HEK293T StAR-luciferase reporter, SF-1/DAX-1 repression relief | 1.1% of 370,000 active | AID 652010;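 active = inhibition above the mean over all tested compounds plus 3 SD, cut at about 3.6% in these data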;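 note: 0% = DAX-1 cells with DMSO and 100% = cells lacking DAX-1 with DMSO; higher inhibition means more luminescence from relief of DAX-1 repression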
GAA30 counter: GAA30 FXN promoter activation counter-screen; HEK293 lucGAA30 FXN promoter luciferase, 24 h; DMSO = 0%, 5 µM ipriflavone = 100%; shares compounds with GAA850 FXN act; AID 588350; 66% of 1,900 active; activation, % at 6 µM;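 active = mean activation above the mean of solvent-only control wells plus 3 SD, cut at about 22% in these data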;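 note: counterscreen of GAA850 promoter hits where activity marks nonselective or luminescence artifacts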
FXN GAA850 conf: GAA850 FXN promoter activation confirmation; AID 588351; activation, % at 6 µM; 86% of 1,900 active; HEK293 lucGAA850 FXN promoter luciferase reporter, 24 h; 100% = activation by SAHA; shares compounds with GAA850 FXN act;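 active = mean activation above a set limit taken from the primary screen, cut at about 8% in these data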;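 note: 0% = DMSO wells and 100% = 10 µM SAHA wells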
An asterisk follows results filed as active; . = not tested or not shown. A selection: hits, their analogues and other compounds. The true share with any hit is near 4.5%.

SMILES	hcDAF-12 act	DAX1 inh-1	GAA850 FXN act	ssDAF12 agonist	hgDAF-12 ag	DAX1 inh-2	GAA30 counter	FXN GAA850 conf
CCC(C)(C)NC(=O)C(NS(=O)(=O)c1cccs1)c1ccccc1 (stereo unspecified)	0.3	-1.0	10.3*	-0.8	3.0	0.4	14.7	10.4*
O=C1/C(=C\c2ccc(O)c(O)c2)N=C2CCCCCN12	1.1	2.8	9.8*	-1.4	3.9	1.6	74.0*	18.8*
Cc1ccc2[nH]cc(CCNC(=O)c3ccc4c(c3)OCO4)c2c1	-1.8	-0.7	-1.4	-1.2	1.2	-0.3	.	.
CN1C(=O)/C(=C\c2ccncc2)SC1=Nc1ccccc1	-2.1	0.6	8.4*	-1.3	-1.1	-1.3	-1.0	7.2
c1ccc2sc(-c3csc4c3CCNC4)nc2c1	1.9	.	.	-1.5	6.9	.	.	.
C=CCOC(=O)N[C@@H](c1coc2ccccc2c1=O)[C@@H](C)/C=C/CC(=O)OC	-1.2	.	.	-1.3	0.9	-0.1	.	.
CCOC(=O)[C@]12CCCCC/C=C\1N(CCc1ccc(Cl)cc1)C(=O)[C@H]2CC(=O)NCc1cccs1	-0.4	.	.	-0.9	0.0	-0.4	.	.
CCn1c2ccccc2c2cc(NC(=O)CSc3nnc(-c4ccccc4OC)n3N)ccc21	-1.4	0.2	8.4*	-1.6	-0.9	0.0	18.8	7.4
CC[C@@]12C(=O)N(c3ccc(C)cc3)C(=O)N1[C@H](c1ccc(OC)cc1)[C@@H]1C(=O)N(C(C)(C)C)C(=O)[C@@H]12	-0.8	0.5	11.5*	-0.9	-1.2	-0.4	32.7*	13.1*
Cc1ccc(Cl)cc1NC(=O)C(Cc1ccccc1)N1C(=O)C2C3CCC(C3)C2C1=O (stereo unspecified)	-0.3	0.3	15.3*	-0.7	3.8	0.2	18.7	9.4*
CCCNC(=O)C[C@H]1CC[C@H]2[C@@H](COc3ccc(NC(=O)Nc4ccccc4)cc3C(=O)N2C)O1	0.7	.	.	-1.1	1.2	0.6	.	.
CNC(=O)N(O)C1N(/N=C/c2cc(Br)ccc2O)C(=S)SC1(C)C (stereo unspecified)	-1.8	-0.2	1.6	-1.0	-0.8	0.4	.	.
O=C(NCc1cccc(C(F)(F)F)c1)O[C@H]1CC[C@@]23CCCN2C(=O)CCC[C@H]3C1	-2.5	.	.	-1.6	-0.8	.	.	.
C[C@@H]1COc2cc(Br)ccc2S(=O)(=O)N1Cc1cn(CCC2OCCO2)nn1	-1.8	.	.	-0.9	-1.2	-0.7	.	.
O=C(NNC(=S)Nc1ccccc1)Nc1ccccc1	3.1	1.2	7.7*	0.1	7.5	1.9	35.6*	11.3*
CC(=O)Nc1ccc(NC(=O)C(=O)c2cn(CC(=O)N3CCCCC3)c3ccccc23)cc1	-1.3	-0.6	-0.1	-1.2	-2.3	-0.7	.	.
Cc1ccc(C2CC(=O)C(C=NCCN3CCN(CC(=O)Nc4cc(C)cc(C)c4)CC3)=C(O)C2)cc1 (stereo unspecified)	-1.0	-0.1	8.5*	-0.8	0.2	0.8	13.3	6.3
Oc1ccc(Nc2ncnc3c2oc2ccccc23)cc1	-0.7	-1.0	11.6*	0.3	-4.2	-0.5	143.2*	39.7*
C/C(=C\c1ccccc1)C(=O)Nc1nc2ccc([N+](=O)[O-])cc2s1	-2.7	0.3	3.6	-1.2	3.7	-1.5	.	.
CC(=NNC(=S)N(Cc1ccccn1)Cc1ccccn1)c1cnccn1	1.9	-0.6	11.9*	-0.8	2.5	-1.0	-115.7	-32.6
CC1(C)CC(=O)N(CC(=O)N2CCN(Cc3ccc4c(c3)OCO4)CC2)c2ccccc2S1(=O)=O	-0.9	.	.	-0.7	-0.2	0.0	.	.
c1ccc(Cc2nnc3n2CCCCC3)cc1	-0.7	0.2	-3.5	-1.1	1.6	-0.4	.	.
CCC[C@H]1[C@@H](OC(=O)NCc2cccc(C(F)(F)F)c2)CC[C@@]23CCCN2C(=O)CCC[C@@H]13	-4.1	.	.	-1.9	0.0	.	.	.
CO[C@H]([C@H](C)/C=C/N(C)C=O)[C@@H](C)C(=O)CC[C@H](C)[C@H](O)[C@H](C)[C@H]1OC(=O)/C=C/C(C)=C/C[C@H](O)C[C@@H]2C=CC[C@@H](C[C@H](OC)[C@@]3(CO3)[C@@H](OC)C[C@@H](OC)[C@@H]1C)O2	-3.3	.	.	-1.6	-11.0	.	.	.
